Records with an inconclusive call do not appear. Activity calls are given as the source filed them. Calls follow the shape of the dose curve; as a rule, active = well fitted curve in the direction sought with a large enough effect; inconclusive = small, poorly fitted or top-dose-only effect, or another doubt; inactive = no such curve, though single readings can be large; an effect the other way counts as inactive or inconclusive.
How the values were obtained:
[1] = P-glycoprotein substrates identified in KB-8-5-11 adenocarcinoma cell line, qHTS therapeutic library screen (AID 1346987); conditions: outcome: dose series up to 44.5 µM; also: series mostly up to about 44 µM; nearly all actives have a fitted effect of over 65% in size
Outline: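 KB-8-5-11, a colchicine-selected P-gp-overexpressing KB-3-1 subline, was grown without colchicine for the assay. Cells were seeded at 500 cells/well, dosed in concentration-response and incubated 72 h at 37 degree C, 5% CO2. Viability was read by CellTiter-Glo luminescence.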

[2] = NS1 protein of Zika virus - qHTS assay to identify small molecule inhibitors in human HEK 293 cells (AID 1347053); also: series mostly up to about 46 µM; nearly all actives have a fitted effect of over 55% in size
Outline: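 HEK 293; 20 h pre-culture, 37 C/5% CO2; cpd 1 h pre-infection; ZIKV MR766, MOI = 0.5, 24 h, 37 C; TR-FRET NS1 readout (two anti-NS1 Abs); norm. to no-virus vs infected.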

[3] = qHTS of pediatric cancer cell lines to identify multiple opportunities for drug repurposing: Primary screen for TC32 cells (AID 1347089); also: nearly all actives have a fitted effect of over 60% in size
Outline: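 Luminescent CellTiter-Glo read-out of metabolically active TC32 cells after 48 h compound exposure. Primary: MIPE 11-point, 0.78 nM–46 µM; NPC 8-point, 0.59 nM–46 µM. Confirmatory: 11-point dilutions.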

[4] = qHTS of pediatric cancer cell lines to identify multiple opportunities for drug repurposing: Primary screen for SJ-GBM2 cells (AID 1347091)
Outline: (§1)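 Viability measured as metabolically active cells via CellTiter-Glo luminescence following 48 hours of compound exposure, 11-point dilutions in confirmatory testing. 500-1,000 cells/well plated 5 hours before dosing; controls were DMSO and 2.3 µM bortezomib.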

[5] = qHTS of pediatric cancer cell lines to identify multiple opportunities for drug repurposing: Primary screen for A673 cells (AID 1347092); also: nearly all actives have a fitted effect of over 45% in size
Outline: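 A673 cells (500-1,000 cells/well in growth media) were pre-incubated 5 h at 37 degrees C, then exposed to compounds for 48 h. Viability was read as CellTiter-Glo luminescence; concentration-response curves came directly from the primary screen.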

[6] = qHTS of pediatric cancer cell lines to identify multiple opportunities for drug repurposing: Primary screen for SK-N-MC cells (AID 1347093); also: series mostly up to about 46 µM
Outline: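 Metabolically active cells were quantified by ATP-dependent luminescence (CellTiter-Glo, 15 min at room temperature) following 48 h treatment. Cells had been plated at 500-1,000 per well and settled for 5 h beforehand.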

[7] = qHTS of pediatric cancer cell lines to identify multiple opportunities for drug repurposing: Primary screen for BT-37 cells (AID 1347094); also: series mostly up to about 57 µM
Outline: (§2)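 500-1,000 cells/well; 5 h pre-incubation 37 °C/5% CO2; compound pinned; 48 h; CellTiter-Glo, 15 min RT; luminescence. MIPE 11-pt from 0.78 nM, NPC 8-pt from 0.59 nM final. Bortezomib 2.3 µM final as positive control.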

[8] = qHTS of pediatric cancer cell lines to identify multiple opportunities for drug repurposing: Primary screen for NB-EBc1 cells (AID 1347095)
Outline: as §2

[9] = qHTS of pediatric cancer cell lines to identify multiple opportunities for drug repurposing: Primary screen for U-2 OS cells (AID 1347096); also: nearly all actives have a fitted effect of over 50% in size
Outline: (§3)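 Viability after 48 h compound treatment at 37C, 500-1,000 cells/well, read as ATP luminescence with CellTiter-Glo. Primary screens used 11-point (MIPE, 0.78 nM-46 µM) or 8-point (NPC, 0.59 nM-46 µM) final concentrations; follow-up screens used 11-point dilutions.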

[10] = qHTS of pediatric cancer cell lines to identify multiple opportunities for drug repurposing: Primary screen for Saos-2 cells (AID 1347097); also: nearly all actives have a fitted effect of over 40% in size
Outline: as §2

[11] = qHTS of pediatric cancer cell lines to identify multiple opportunities for drug repurposing: Primary screen for NB1643 cells (AID 1347099); also: nearly all actives have a fitted effect of over 50% in size
Outline: as §2

[12] = qHTS of pediatric cancer cell lines to identify multiple opportunities for drug repurposing: Primary screen for LAN-5 cells (AID 1347100)
Outline: as §3

[13] = qHTS of pediatric cancer cell lines to identify multiple opportunities for drug repurposing: Primary screen for BT-12 cells (AID 1347101); also: nearly all actives have a fitted effect of over 25% in size
Outline: (§4)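 Cells (500-1,000/well) rested 5 h, then received compounds for 48 h; metabolically active cells were measured by CellTiter-Glo luminescence. Final concentrations spanned up to 46 µM (MIPE, 11-point) or 0.59 nM-46 µM (NPC, 8-point) in primary screens, 11-point in follow-ups.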

[14] = qHTS of pediatric cancer cell lines to identify multiple opportunities for drug repurposing: Primary screen for Rh18 cells (AID 1347102); also: nearly all actives have a fitted effect of over 65% in size
Outline: as §3

[15] = qHTS of pediatric cancer cell lines to identify multiple opportunities for drug repurposing: Primary screen for OHS-50 cells (AID 1347103); also: nearly all actives have a fitted effect of over 40% in size
Outline: as §4

[16] = qHTS of pediatric cancer cell lines to identify multiple opportunities for drug repurposing: Primary screen for RD cells (AID 1347104); also: nearly all actives have a fitted effect of over 55% in size
Outline: as §2

[17] = qHTS of pediatric cancer cell lines to identify multiple opportunities for drug repurposing: Primary screen for MG 63 (6-TG R) cells (AID 1347105); also: nearly all actives have a fitted effect of over 50% in size
Outline: as §2

[18] = qHTS of pediatric cancer cell lines to identify multiple opportunities for drug repurposing: Primary screen for SK-N-SH cells (AID 1347098);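 also: DMSO served as neutral control and bortezomib at 2.3 µM as positive control; nearly all actives have a fitted effect of over 65% in size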
Outline: as §4

[19] = qHTS of pediatric cancer cell lines to identify multiple opportunities for drug repurposing: Primary screen for DAOY cells (AID 1347090); also: series mostly up to about 46 µM; nearly all actives have a fitted effect of over 55% in size
Outline: as §1

Measured: Potency

CO[C@@]1(NC(=O)C(C(=O)O)c2ccc(O)cc2)C(=O)N2C(C(=O)O)=C(CSc3nnnn3C)CO[C@@H]21 (stereo partly drawn)
not listed: [18] | [19]
inactive: all other assays above

CC[N+](CC)(CC(=O)Nc1c(C)cccc1C)Cc1ccccc1
not listed: [5] | [10] | [19]
inactive: all other assays above

CC1(C)S[C@@H]2[C@H](NC(=O)C(C(=O)O)c3ccccc3)C(=O)N2[C@H]1C(=O)O (stereo partly drawn)
not listed: [2]
inactive: all other assays above

CCCNC(C)C(=O)Nc1c(C)csc1C(=O)OC (stereo not drawn)
not listed: [19]
inactive: all other assays above

COC(=O)N/N=C/c1c[n+]([O-])c2ccccc2[n+]1[O-]
not listed: [2] | [10] | [13] | [18]
inactive: all other assays above

CN1C[C@@H]2C[C@H]1CN2c1cc2c(cc1F)c(=O)c(C(=O)O)cn2C1CC1
not listed: [1] | [13] | [15] | [18]
inactive: all other assays above

CC(=O)Oc1cccc(C)c1
not listed: [2] | [11]
inactive: all other assays above

O=c1[nH]cnc2nc[nH]c12
not listed: [2] | [4] | [5] | [8] | [10] | [18]
inactive: all other assays above

O=c1[nH]c(=O)n([C@H]2C[C@H](O)[C@@H](CO)O2)cc1I
not listed: [2] | [5] | [19]
inactive: all other assays above

O=C(O)c1cc(=O)c2ccccc2o1
not listed: [2] | [5] | [13] | [18]
inactive: all other assays above

CC1CCc2cc(F)cc3c(=O)c(C(=O)O)cn1c23 (stereo not drawn)
not listed: [1] | [11] | [19]
inactive: all other assays above

O[C@@H]1CO[C@H]2[C@@H]1OC[C@@H]2O
not listed: [2] | [14] | [15] | [18]
inactive: all other assays above

CC(=O)Nc1cccc(O)c1
not listed: [2] | [10]
inactive: all other assays above

O=C(O)c1ccc(OCCCOc2ccc(C(=O)O)cc2)cc1
not listed: [2] | [10]
inactive: all other assays above

CC(=O)Nc1ccc(C(=O)O)cc1
not listed: [2] | [10]
inactive: all other assays above

Cc1c(NC(=O)c2cccnc2)c(=O)n(-c2ccccc2)n1C
not listed: [2] | [4] | [19]
inactive: all other assays above

C[C@H]1COc2c(C3(N)CC3)c(F)cc3c(=O)c(C(=O)O)cn1c23
not listed: [2] | [5] | [11]
inactive: all other assays above

Cc1ccc(S(=O)(=O)NC(=O)NC2CCCCC2)cc1
not listed: [2] | [5] | [11] | [13] | [19]
inactive: all other assays above

COc1ccccc1Oc1c(NS(=O)(=O)c2ccc(C(C)(C)C)cc2)nc(-c2ncccn2)nc1OCCO
not listed: [2] | [8] | [15] | [19]
inactive: all other assays above

CC(=O)OCC(COC(C)=O)OC(C)=O
not listed: [2] | [5] | [14]
inactive: all other assays above

CC(=O)Nc1ccc(OCCOCCOc2ccc(NC(C)=O)cc2)cc1
not listed: [2] | [10] | [11] | [14]
inactive: all other assays above

Cc1onc(-c2ccccc2)c1-c1ccc(S(N)(=O)=O)cc1
not listed: [1] | [5] | [13] | [15] | [18]
inactive: all other assays above

COc1nccnc1NS(=O)(=O)c1ccc(N)cc1
not listed: [2] | [10] | [13]
inactive: all other assays above

Cc1c(NC(C)C)c(=O)n(-c2ccccc2)n1C
not listed: [2] | [10] | [11] | [19]
inactive: all other assays above

COC(=O)c1ccccc1C(=O)c1ccc(OCCN2CCCCC2)cc1
not listed: [1] | [11]
inactive: all other assays above

CCOc1ccccc1O[C@H](c1ccccc1)[C@H]1CNCCO1
not listed: [1] | [2] | [5] | [15] | [18]
inactive: all other assays above

CC(=O)Oc1cccc(O)c1
not listed: [2] | [15] | [19]
inactive: all other assays above

CCN1CC(CCN2CCOCC2)C(c2ccccc2)(c2ccccc2)C1=O (stereo not drawn)
not listed: [1] | [6] | [18] | [19]
inactive: all other assays above

CCN(CC)CC1CCCCN1CC(=O)N1c2ccccc2C(=O)Nc2cccnc21 (stereo not drawn)
not listed: [2] | [10] | [13] | [18]
inactive: all other assays above

C=CCOc1ccccc1OCC(O)CNC(C)C (stereo not drawn)
not listed: [2] | [19]
inactive: all other assays above

CCCCOC(=O)c1ccc(N)cc1
not listed: [1] | [8] | [11] | [15] | [16]
inactive: all other assays above

CC[C@]12CCCN3CCc4c(n(c5ccccc45)[C@@](O)(C(=O)OC)C1)[C@@H]32
not listed: [1] | [10] | [13] | [14] | [15] | [18]
inactive: all other assays above

O=C(O)C(S)C(S)C(=O)O (stereo not drawn)
not listed: [1] | [2] | [10] | [14]
inactive: all other assays above

O=C(O)c1ccccc1OP(=O)(O)O
not listed: [2] | [10] | [13] | [19]
inactive: all other assays above

Cc1cc(NC(=O)C2=C(O)c3ccccc3S(=O)(=O)N2C)no1
not listed: [2] | [10]
inactive: all other assays above

OC[C@@H](O)[C@@H](O)[C@H](O)[C@H](O)CO
not listed: [2] | [5] | [6] | [10] | [14] | [18] | [19]
inactive: all other assays above

Nc1ccncc1N
not listed: [2] | [10]
inactive: all other assays above

Cc1cc(C)nc(NS(=O)(=O)c2ccc(N)cc2)n1
not listed: [2] | [10] | [15] | [18]
inactive: all other assays above

O=C1c2cccc(O)c2C(=O)c2c(O)cccc21
not listed: [1] | [2] | [8] | [12]
inactive: all other assays above

CNCc1ccccc1
not listed: [2] | [5] | [6] | [18]
inactive: all other assays above

CCCNC(C)(C)COC(=O)c1ccccc1
not listed: [2] | [6] | [10] | [11] | [13]
inactive: all other assays above

O=C(O)c1ccccc1C(=O)Nc1ccc(S(=O)(=O)Nc2nccs2)cc1
not listed: [2] | [6] | [15]
inactive: all other assays above

CCOC(=O)OC(C)OC(=O)[C@@H]1N2C(=O)[C@@H](NC(=O)[C@H](N)c3ccccc3)[C@H]2SC1(C)C (stereo partly drawn)
not listed: [2] | [18]
inactive: all other assays above

Reference: PubChem BioAssay (NCATS)
